The source of these data is PubChem BioAssay (NCATS).

Unmarked numbers belong to inactive results. Inconclusive results are not listed. Activity calls are given as the source filed them. Unless noted, the call rests on the fitted dose curve; in most records, active means well fitted curve in the direction sought with a large enough effect; inconclusive means small, poorly fitted or top-dose-only effect, or another doubt; inactive means no such curve, though single readings can be large; an effect the other way counts as inactive or inconclusive.

The target in assay [1] is Lysosomal acid glucosylceramidase (Homo sapiens) (UniProt P04062). Kind of assay: Glucocerebrosidase-p2 (AID 348; in the data active means potency below about 10 µM; further: potency means the concentration at half of the fitted maximal effect). The note with it: purified GBA, blue fluorogenic substrate, 40 min. The essentials: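 Normal human glucocerebrosidase (0.2 nM) with blue fluorogenic substrate (80 uM final) in citrate/phosphate pH 5.9 with 10mM sodium taurocholate, 0.01% tween-20; 40 min RT, NaOH/glycine stop; fluorescence Ex 365/Em 440; AC50 from a titration from 0.6 nM upwards.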
Chain of Lysosomal acid glucosylceramidase (Homo sapiens) (P04062 whole entry, looked up): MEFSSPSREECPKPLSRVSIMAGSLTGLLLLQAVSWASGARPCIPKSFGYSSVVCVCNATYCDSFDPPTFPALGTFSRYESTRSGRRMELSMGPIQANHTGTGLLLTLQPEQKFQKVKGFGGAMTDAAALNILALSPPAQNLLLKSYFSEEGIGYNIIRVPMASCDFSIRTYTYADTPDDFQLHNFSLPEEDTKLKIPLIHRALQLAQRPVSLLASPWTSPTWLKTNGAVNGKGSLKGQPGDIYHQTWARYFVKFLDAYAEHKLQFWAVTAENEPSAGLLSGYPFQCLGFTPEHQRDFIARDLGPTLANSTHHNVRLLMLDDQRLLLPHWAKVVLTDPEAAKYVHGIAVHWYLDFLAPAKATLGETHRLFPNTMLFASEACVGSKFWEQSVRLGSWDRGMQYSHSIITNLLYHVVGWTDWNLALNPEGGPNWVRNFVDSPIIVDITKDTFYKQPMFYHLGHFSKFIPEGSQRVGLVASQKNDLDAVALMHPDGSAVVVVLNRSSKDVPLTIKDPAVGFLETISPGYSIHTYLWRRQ

Assay [2] in a line: AP1 Signaling Pathway (AID 357; active means well fitted curve in either direction with a large enough effect, not every such curve was filed as active;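 further: ME-180 reporter cells stimulated with EGF at its EC50 level; on the % scale 0 is the no-effect control and ±100 the full control effect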). The note with it: ME-180 AP-1-bla reporter, EGF-induced, beta-lactamase ratio, 5 h; at 7.69 µM (top of the series) unless noted. The essentials:
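AP-1-bla ME-180 cells, Opti-MEM + 0.5% dialyzed FBS, plated overnight 37 °C. Cpd titration + EC50 EGF, 5 h 37 °C. CCF4 2.5 h RT; ex 405, em 460/530 ratio → %activity, AC50.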

Assay [3] has as its target Cytochrome P450 1A2 (Homo sapiens) (UniProt P05177). Kind of assay: p450-cyp1a2 (AID 410; calls by dose curve; further: potency means the concentration at half of the fitted maximal effect). The note with it: recombinant CYP1A2, luciferin-ME demethylation, luminescence; series mostly up to 57 µM. The essentials:
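20nM CYP1A2, 100uM Luciferin-ME (=Km), 100mM KPO4; cpd 10 min RT; +NADPH regen, 60 min RT; stop/detect 20 min; luminescence. Normalized to furafylline 57 uM = full inhibition.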

Assay [4] is described as follows: NFAT Signaling Pathway (AID 444; active means well fitted curve in either direction with a large enough effect, not every such curve was filed as active;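 further: carbachol stimulus at about its EC50 of 1 µM final; on the % scale 0 is the no-effect control and ±100 the full control effect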). The note with it: Jurkat NFAT-bla M1, carbachol, beta-lactamase ratio, 5 h; at 7.69 µM (top of the series) unless noted. In a few lines: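 Jurkat cells with NFAT-driven β-lactamase reporter and co-expressed M1 receptor, stimulated with carbachol (final 1 uM, ~EC50), compound titration, 5 h at 37 °C. CCF4 loaded 1 h at RT; 460/530 nm ratio gave %activity and AC50.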

Assay [5] is described as follows: Stat Signaling Pathway (AID 446; active means well fitted curve in either direction with a large enough effect, not every such curve was filed as active;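 further: ME-180 cervical cancer cells given 40 pM IL-6 alongside compound; SIE-controlled beta-lactamase reporter measured as 460/530 nm FRET emission ratio; on the % scale 0 is the no-effect control and ±100 the full control effect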). The note with it: ME-180 (cervical carcinoma) SIE beta-lactamase reporter, IL-6 stimulated, 5 h; at 7.69 µM (top of the series) unless noted. The essentials:
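Compound effects on IL-6-induced STAT reporter activity were measured in ME-180 cells. After overnight culture, cells were co-treated with 40 pM IL-6 for 5 hrs before beta-lactamase substrate loading at room temperature.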

Assay [6] concerns the target Glucocorticoid receptor (Homo sapiens) (UniProt P04150). In words: GR-GFP Redistribution (AID 450;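 active means compounds whose dose series gives a full or clear partial fitted curve of increased nuclear translocation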; further: potency means the concentration at half of the fitted maximal effect). The note with it: U2OS GR-GFP nuclear translocation, laser cytometry, 2 h.
Assay [7] shares this target. In words: GR-EFC Redistribution (AID 451; calls by dose curve; further: potency means the concentration at half of the fitted maximal effect). The note with it: CHO-K1 GR-EFC translocation, beta-gal luminescence, 2 h. In a few lines:
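CHO-K1 cells expressing nuclear EA and GR-ED fragments of b-gal; compounds titrated up to 46 uM final, 2 h at 37 C. GR nuclear translocation read as complemented b-gal luminescence after 1 h RT detection.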

For assay [8], the target named is Mitogen-activated protein kinase 10 (Mus musculus) (UniProt Q61831). In words: JNK3 AlphaScreen Assay (AID 530; active means well fitted curve in either direction with a large enough effect, not every such curve was filed as active;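 further: kinase came from lysate of stimulated human HepG2 cells; signal reports phosphorylation of biotinylated GST-cJun 1-79 at Ser73 with 10 µM ATP; on the % scale 0 is the no-effect control and ±100 the full control effect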). The note with it: JNK3 lysate, c-Jun phosphorylation; series mostly up to 57.1 µM. In a few lines:
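HepG2 lysate (IL-1b/TNFa pre-activated) + biotin-GST-cJun 1-79 + anti-pSer73 cJun; cpd titration, 15 min RT; ATP 10 uM start; Tris pH 7.6, MgCl2, DTT, vanadate; beads in EDTA buffer; AlphaScreen.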
A general note: In Alpha technology, singlet oxygen from a donor bead excites a nearby acceptor bead.

Assay [9] addresses 3',5'-cyclic-AMP phosphodiesterase 4B (Homo sapiens) (UniProt Q07343). In words: qHTS Assay for Inhibitors of PDE-IV (AID 607; active means well fitted activation curve with a large enough effect in the main read-out, with a control signal flat, not every such curve was filed as active; further: % of control where 0% means no effect). Conditions: HEK293 ACTOne CNG channel cells, membrane potential fluorescence; series mostly up to 22.9 µM. The essentials:
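ACTOne HEK293 cells carry a modified cAMP-gated CNG channel and express endogenous PDE4; plated 1000 cells/well, compounds up to 22.9 uM final. Membrane-potential dye fluorescence (ex 535/em 590) was read; parental cells received 10 uM forskolin + 100 uM RO 20-1724.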

The target of assay [10] is Cytochrome P450 3A4 (Homo sapiens) (UniProt P08684). In words: qHTS Assay for Activators of Cytochrome P450 3A4 (AID 885). Further: nearly all actives have a fitted effect of over 65% in size. Conditions: recombinant CYP3A4, Luciferin-PPXE luminescence, 60 min; series mostly up to 57.1 µM. In a few lines:
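CYP3A4 activity: Luciferin-PPXE O-dealkylation, 25uM substrate, 200mM KPO4, RT throughout. Read-out is luciferase luminescence; higher values reflect activation.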
On the technique in general: qHTS replaces the single test concentration by a dilution series.

In assay [11] the target is Dual specificity protein kinase CLK4 (Homo sapiens) (UniProt Q9HAZ1). Kind of assay: qHTS Assay for Inhibitors of CDC-like Kinase 4 (Kinase-Glo Assay) (AID 1770). Further: nearly all actives have a fitted effect of over 65% in size. Further: potency means the concentration at half of the fitted maximal effect. The note with it: recombinant Clk4, Kinase-Glo ATP depletion luminescence; series mostly up to 66.7 µM. The essentials:
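Substrate mix (RS peptide 100 uM, ATP 1 uM) dispensed, compound pinned in, then Clk4 added to 25 nM final. Incubated 4.5 h at RT; Kinase-Glo reagent added, luminescence read after 5 min.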

For assay [12] the target is unchanged. Kind of assay: qHTS Assay for Inhibitors of CDC-like Kinase 4 (ADP-Glo Assay) (AID 1771). Further: nearly all actives have a fitted effect of over 70% in size. Further: potency means the concentration at half of the fitted maximal effect. Conditions: recombinant CLK4, ADP-Glo luminescence; series mostly up to 80 µM. The essentials: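 25 nM Clk4, 100 uM RS peptide, 1 uM ATP (final); 2 mM MgCl2, 0.5 mM EGTA, 2.5 mM DTT, 0.01% Triton X-100; 1 hr RT. ADP-Glo readout: ATP depletion 45 min, conversion/luciferase 30 min, luminescence.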

For assay [13] the target is unchanged. In words: qHTS Assay for Inhibitors of CDC-like Kinase 4 (ADP-FP Assay) (AID 1795). Further: nearly all actives have a fitted effect of over 60% in size. Further: potency means the concentration at half of the fitted maximal effect. The note with it: Transcreener ADP fluorescence polarization; series mostly up to 50 µM. In a few lines:
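Clk4 6.25 nM; RS peptide 100 uM; ATP 1 uM; 25 mM Tris pH 7.5, 10 mM MgCl2; 1 h reaction. ADP detected via antibody/orange tracer FP displacement; TG003 positive control.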

The target of assay [14] is Ubiquitin carboxyl-terminal hydrolase 1 (Homo sapiens) (UniProt O94782). In words: Inhibitors of USP1/UAF1: Pilot qHTS (AID 504865).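 Further: rhodamine fluorescence freed from ubiquitin-rhodamine substrate followed over time; top concentration of the series differs between compounds; on the % scale 0 is the no-effect control and ±100 the full control effect; nearly all actives have a fitted effect of over 35% in size.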 Conditions: purified USP1/UAF1, Ub-rhodamine cleavage fluorescence; series mostly up to 54.9 µM. The essentials:
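In 50mM HEPES pH 7.8 containing 0.5mM EDTA, 1mM TCEP, 0.1 mg/ml BSA and 0.01% Tween-20, 1nM USP1/UAF1 is exposed to compound for 15 min, then Ub-Rho (150nM final) is added and fluorescence is read over time.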

Assay [15] in a line: Primary qHTS for small molecule stabilizers of the endoplasmic reticulum resident proteome: Secreted ER Calcium Modulated Protein (SERCaMP) assay (AID 1508630). Further: on the % scale 0 is the no-effect control and ±100 the full control effect. The note with it: SH-SY5Y GLuc-SERCaMP (Gaussia luciferase released on ER calcium loss) secretion, thapsigargin, luminescence; series mostly up to 38.4 µM. The essentials:
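The SH-SY5Y reporter protocol was run at 3 concentrations up to 38.3 uM (primary) or 11 concentrations (follow-up): 16 h compound, 100 nM thapsigargin for 4 h, then extracellular luciferase luminescence.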

Assay [16] deals with Cytochrome P450 3A4 (Homo sapiens) (UniProt P08684). Kind of assay: qHTS Assay for Inhibitors and Substrates of Cytochrome P450 3A4 (AID 884). Further: potency means the concentration at half of the fitted maximal effect; nearly all actives have a fitted effect of over 50% in size. Conditions: recombinant CYP3A4, Luciferin-PPXE luminescence; series mostly up to 57.1 µM. In a few lines:
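Luminescent readout of luciferin produced by CYP3A4 (20 nM) dealkylation of Luciferin-PPXE, 25 uM (its KM). NADPH-driven reaction ran 60 min at RT after 10 min compound preincubation; data scaled to 57 uM ketoconazole as 100% inhibition.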

Chain of 3',5'-cyclic-AMP phosphodiesterase 4B (Homo sapiens) (Q07343 whole entry, looked up): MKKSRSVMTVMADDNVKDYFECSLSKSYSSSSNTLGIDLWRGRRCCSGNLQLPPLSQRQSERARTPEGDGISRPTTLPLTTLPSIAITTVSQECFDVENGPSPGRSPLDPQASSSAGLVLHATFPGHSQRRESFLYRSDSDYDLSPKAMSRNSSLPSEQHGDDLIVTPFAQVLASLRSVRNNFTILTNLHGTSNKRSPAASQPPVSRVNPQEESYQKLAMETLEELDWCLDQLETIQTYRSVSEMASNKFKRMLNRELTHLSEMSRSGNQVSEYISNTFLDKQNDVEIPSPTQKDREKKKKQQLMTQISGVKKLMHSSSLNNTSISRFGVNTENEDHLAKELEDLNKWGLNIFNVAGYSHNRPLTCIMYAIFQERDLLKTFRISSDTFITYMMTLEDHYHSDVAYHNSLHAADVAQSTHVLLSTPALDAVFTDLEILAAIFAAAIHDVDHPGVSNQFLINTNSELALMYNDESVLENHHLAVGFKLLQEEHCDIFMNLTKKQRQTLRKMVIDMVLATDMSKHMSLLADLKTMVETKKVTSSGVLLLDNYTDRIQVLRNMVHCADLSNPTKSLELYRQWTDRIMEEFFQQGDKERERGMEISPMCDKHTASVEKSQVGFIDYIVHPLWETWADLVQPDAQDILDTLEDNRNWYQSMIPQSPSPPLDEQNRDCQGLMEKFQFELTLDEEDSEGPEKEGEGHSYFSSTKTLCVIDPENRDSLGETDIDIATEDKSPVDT
Chain of Glucocorticoid receptor (Homo sapiens) (P04150 whole entry, looked up): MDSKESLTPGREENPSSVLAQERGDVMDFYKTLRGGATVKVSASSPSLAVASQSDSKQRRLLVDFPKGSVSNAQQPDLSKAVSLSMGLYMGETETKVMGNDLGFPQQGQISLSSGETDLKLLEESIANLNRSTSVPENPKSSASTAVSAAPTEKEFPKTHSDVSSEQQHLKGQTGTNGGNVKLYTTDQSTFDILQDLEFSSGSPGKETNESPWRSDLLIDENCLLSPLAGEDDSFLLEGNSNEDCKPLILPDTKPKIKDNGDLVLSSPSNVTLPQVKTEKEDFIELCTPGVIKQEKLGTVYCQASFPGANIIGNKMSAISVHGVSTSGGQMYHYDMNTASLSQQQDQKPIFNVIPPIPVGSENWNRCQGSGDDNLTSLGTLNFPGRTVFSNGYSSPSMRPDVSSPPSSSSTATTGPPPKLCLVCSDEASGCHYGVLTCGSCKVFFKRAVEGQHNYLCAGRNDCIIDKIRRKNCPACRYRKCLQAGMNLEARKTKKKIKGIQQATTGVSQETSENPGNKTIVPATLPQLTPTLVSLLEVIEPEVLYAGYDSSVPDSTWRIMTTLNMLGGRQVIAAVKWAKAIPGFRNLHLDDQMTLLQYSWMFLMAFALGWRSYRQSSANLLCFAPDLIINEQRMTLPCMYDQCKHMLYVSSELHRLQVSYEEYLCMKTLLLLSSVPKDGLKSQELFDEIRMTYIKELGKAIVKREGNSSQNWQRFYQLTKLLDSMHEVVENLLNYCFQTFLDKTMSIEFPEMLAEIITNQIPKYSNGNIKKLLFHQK
Chain of Ubiquitin carboxyl-terminal hydrolase 1 (Homo sapiens) (O94782 whole entry, looked up): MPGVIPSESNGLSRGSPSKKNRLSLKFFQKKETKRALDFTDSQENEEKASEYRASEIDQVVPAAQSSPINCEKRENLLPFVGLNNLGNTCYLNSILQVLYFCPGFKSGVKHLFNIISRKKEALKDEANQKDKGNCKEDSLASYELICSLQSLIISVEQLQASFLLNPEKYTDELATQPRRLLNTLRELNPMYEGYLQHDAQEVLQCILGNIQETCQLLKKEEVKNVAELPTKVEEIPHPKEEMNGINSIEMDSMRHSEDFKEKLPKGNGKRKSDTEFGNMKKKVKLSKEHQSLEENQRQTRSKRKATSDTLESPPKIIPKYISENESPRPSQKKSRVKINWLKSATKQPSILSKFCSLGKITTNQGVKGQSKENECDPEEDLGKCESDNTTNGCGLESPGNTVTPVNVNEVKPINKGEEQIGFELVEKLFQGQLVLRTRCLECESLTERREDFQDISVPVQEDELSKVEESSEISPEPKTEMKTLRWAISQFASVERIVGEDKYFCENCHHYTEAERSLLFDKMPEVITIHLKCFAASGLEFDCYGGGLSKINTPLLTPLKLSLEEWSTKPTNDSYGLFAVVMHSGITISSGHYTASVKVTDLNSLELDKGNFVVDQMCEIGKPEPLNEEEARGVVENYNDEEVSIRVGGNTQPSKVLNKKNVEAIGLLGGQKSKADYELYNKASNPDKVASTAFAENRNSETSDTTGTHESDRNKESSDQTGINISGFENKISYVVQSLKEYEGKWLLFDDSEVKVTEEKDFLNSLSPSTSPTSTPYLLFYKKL
Chain of Cytochrome P450 1A2 (Homo sapiens) (P05177 whole entry, looked up): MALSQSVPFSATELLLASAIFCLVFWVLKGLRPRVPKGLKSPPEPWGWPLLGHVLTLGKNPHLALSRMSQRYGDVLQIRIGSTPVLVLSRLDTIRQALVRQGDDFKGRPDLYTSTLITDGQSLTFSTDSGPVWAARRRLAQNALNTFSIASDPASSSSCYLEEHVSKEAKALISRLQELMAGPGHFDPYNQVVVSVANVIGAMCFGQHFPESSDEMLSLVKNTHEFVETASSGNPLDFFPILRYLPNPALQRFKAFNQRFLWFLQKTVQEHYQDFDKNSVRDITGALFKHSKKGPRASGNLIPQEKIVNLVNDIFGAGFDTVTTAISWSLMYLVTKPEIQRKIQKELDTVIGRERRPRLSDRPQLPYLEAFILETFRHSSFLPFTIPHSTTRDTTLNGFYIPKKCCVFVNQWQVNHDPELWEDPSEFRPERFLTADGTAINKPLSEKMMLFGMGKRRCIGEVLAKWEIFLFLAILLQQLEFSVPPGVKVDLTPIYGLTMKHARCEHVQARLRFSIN
Chain of Dual specificity protein kinase CLK4 (Homo sapiens) (Q9HAZ1 whole entry, looked up): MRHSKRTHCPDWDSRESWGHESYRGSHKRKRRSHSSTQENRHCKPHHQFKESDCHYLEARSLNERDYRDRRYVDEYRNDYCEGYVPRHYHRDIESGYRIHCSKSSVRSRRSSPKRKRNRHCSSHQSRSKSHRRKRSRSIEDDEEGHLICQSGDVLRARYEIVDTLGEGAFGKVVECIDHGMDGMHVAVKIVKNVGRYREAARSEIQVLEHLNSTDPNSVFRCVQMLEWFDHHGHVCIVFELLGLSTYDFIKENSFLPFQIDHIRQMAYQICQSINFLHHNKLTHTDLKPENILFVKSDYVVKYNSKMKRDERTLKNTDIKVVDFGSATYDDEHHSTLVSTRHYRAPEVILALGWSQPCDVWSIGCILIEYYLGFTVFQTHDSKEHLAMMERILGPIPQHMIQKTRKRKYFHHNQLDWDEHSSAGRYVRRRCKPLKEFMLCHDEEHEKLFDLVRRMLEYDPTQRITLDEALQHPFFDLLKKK
Chain of Cytochrome P450 3A4 (Homo sapiens) (P08684 whole entry, looked up): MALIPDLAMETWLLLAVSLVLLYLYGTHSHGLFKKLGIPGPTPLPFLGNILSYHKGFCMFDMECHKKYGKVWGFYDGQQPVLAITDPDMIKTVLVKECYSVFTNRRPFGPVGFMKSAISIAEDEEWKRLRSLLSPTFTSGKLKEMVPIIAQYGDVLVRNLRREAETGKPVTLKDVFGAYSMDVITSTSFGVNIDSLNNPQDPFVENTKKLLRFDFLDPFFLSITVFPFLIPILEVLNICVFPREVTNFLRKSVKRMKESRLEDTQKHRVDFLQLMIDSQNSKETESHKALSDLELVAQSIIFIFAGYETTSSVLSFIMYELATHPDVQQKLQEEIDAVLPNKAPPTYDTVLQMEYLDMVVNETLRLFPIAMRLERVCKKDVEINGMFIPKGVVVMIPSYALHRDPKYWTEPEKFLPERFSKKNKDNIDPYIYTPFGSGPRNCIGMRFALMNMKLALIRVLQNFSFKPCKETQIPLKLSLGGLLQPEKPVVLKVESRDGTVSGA

In the case of `Cc1cnc(CNc2ccnc(-c3ccoc3)n2)cn1`, the Potency in assay [1] is > 11.4 µM; in assay [3], 12.6 µM (active); in [6], > 46 µM; in [7], > 46 µM. Further, the activity change, negative = inhibition in assay [2] was 16.3%; in assay [4], -4.07%. In assay [5], the activity, negative = inhibition was 7.07%. Further, the Potency result in [8], in assay [9], in [10], in assay [11], in [12] and in [13] was “inactive” in each case. Also, the Potency entry in [14] was “inactive”. The outcome in assay [15] was inactive.
Regarding `Cc1cnc(CNc2nc(-c3ccccc3C(F)(F)F)nc3ccccc23)cn1`, the Potency is > 11.4 µM in [1]; 12.6 µM (active) in assay [3]; > 46 µM in assay [6]; > 46 µM in assay [7]; 5.01 µM (active) in [16]. Moreover, the figures for the activity change, negative = inhibition in assay [2] and in assay [4] were -16.3% and 12.8%, respectively. Also, the activity, negative = inhibition in assay [5] is -2.08%. The Potency entry in assay [8], in assay [9], in assay [10], in assay [11], in assay [12] and in assay [13] was “inactive” throughout. The outcome in assay [15] was inactive.
With `COCCn1c(=O)c(-c2cn(C)c3ccccc23)nc2cnc(OCc3ccccc3)nc21`, the Potency is > 11.4 µM in assay [1], 5.01 µM (active) in [3], > 9.22 µM in assay [6] and > 46 µM in assay [7]. The activity change, negative = inhibition was -1.93% in [2] and -4.76% in assay [4]. Also, the activity, negative = inhibition in [5] is 23.6%. In addition, the Potency result in [8], in assay [10], in [11], in assay [12], in [13] and in [14] was “inactive” in each case. The result in [15] was inactive.
For `COCCn1c(=O)cnc2cnc(Oc3cccc(Cl)c3)nc21`, the Potency in assay [1] was > 11.4 µM; in assay [3] it was 3.16 µM (active); in assay [7], > 46 µM. Besides, the activity change, negative = inhibition was 1.86% in assay [2] and 2.09% in assay [4]. In assay [5], the activity, negative = inhibition is -13.2%. In addition, the Potency entry in assay [8], in [9], in [10], in assay [11], in [12] and in assay [13] was “inactive” throughout. Also, in [14], the Potency entry is “inactive”. Also, the outcome in assay [15] was inactive.
As to `O=c1c(-c2ccc(F)cc2)nc2cncnc2n1-c1ccccc1`, the Potency in assay [1] is > 11.4 µM; in assay [3] it was 7.94 µM (active); in assay [6], > 9.22 µM; in [7] it was > 46 µM. For the same molecule, the activity change, negative = inhibition was -2.6% in [2] and 11.8% in assay [4]. The activity, negative = inhibition in assay [5] is -3.31%. Also, the Potency result in [8], in assay [10], in assay [11], in assay [12], in assay [13] and in [14] was “inactive” each time. For the same molecule, the outcome in assay [15] was inactive.
On to `Cc1cnc(CNc2ncnc3ccc(-c4ccc5c(c4)OCO5)cc23)cn1`, for which the Potency in [1] was > 11.4 µM; in assay [3], 0.398 µM (active); in assay [6] it was > 46 µM; in assay [7] it was > 46 µM; in assay [16], 2.51 µM (active); in [11], 0.282 µM (active). Besides, the Potency in assay [12] was 0.398 µM (active); in [13] it was 0.224 µM (active). The activity change, negative = inhibition was -18.1% in assay [2] and 14.2% in assay [4]. Further, the activity, negative = inhibition in [5] was -16.2%. For the same molecule, the Potency result in [9], in assay [10] and in assay [14] was “inactive” throughout. For the same molecule, the outcome in assay [15] was inactive.
